Measurements reported in PubChem BioAssay (EPA / NIEHS).
Records with an inconclusive call do not appear. Calls of active or inactive are those of the source. Rule for the calls, unless noted: active = hit-call score of the fitted dose curve at least 0.9, where 1 is the maximum; inactive = score below 0.9.

Experiments:
[1] = ACEA_ER_80hr: ACEA Biosciences xCELLigence Real-Time Cell Analysis on Estrogen Receptor Agonism for Proliferation (AID 2282667; active = hit-call score of the fitted dose curve at least 0.9, where 1 is the maximum); settings: T47D proliferation, impedance (xCELLigence), 80 h
How it was run: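 Cell-growth kinetics were measured by impedance in T47D cells treated continuously with compound (top 100 uM final, 1:4 steps, 8 points). Activity at 80 h was scored as signal gain over the DMSO baseline.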

[2] = ATG_CRE_CIS: Attagene CIS-FACTORIAL HepG2 Assay for human cAMP Responsive Element (CRE) binding protein 3 (AID 2282926); settings: HepG2 CRE cis-reporter, Attagene multiplexed mRNA; actives raise or lower the signal
How it was run: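 Cells carrying cis-regulated reporter constructs respond through their own endogenous factors. After 24 h treatment, RNA is reverse-transcribed, amplified, labelled and sized by capillary electrophoresis; up- and down-regulation are both scored against vehicle.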

[3] = target: CCAAT/enhancer-binding protein beta (Homo sapiens) (UniProt P17676); test: ATG_C_EBP_CIS: Attagene CIS-FACTORIAL HepG2 Assay for human CCAAT/Enhancer Binding Protein (C/EBP) beta (AID 2282927); settings: HepG2 Attagene cis-factorial transcription factor reporter; actives raise or lower the signal
How it was run: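 Transiently transfected HepG2 (MRTU library, endogenous TF-driven promoters); 24 h dosing; total RNA → oligo(dT) RT → PCR → 6-FAM primer extension → HpaI digest → CE; fit bidirectionally vs DMSO.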

[4] = ATG_CMV_CIS: Attagene CIS-FACTORIAL HepG2 Assay for human CMV (Internal Marker) (AID 2282928); settings: HepG2 CMV promoter reporter, transcription factor profiling; actives raise or lower the signal;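 note: endpoint acts as a background internal control marker rather than a target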
How it was run: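 Fluorescence intensity of RT-PCR-derived reporter fragments, resolved by capillary electrophoresis, gives the signal. HepG2 liver cells bearing transfected cis-element reporters were treated 24 h; activity in either direction was fit relative to DMSO-treated controls.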

[5] = ATG_DR4_LXR_CIS: Attagene CIS-FACTORIAL HepG2 Assay for human Liver X Receptor (LXR), DR4 submotif (AID 2282929); settings: HepG2 Attagene DR4 cis-reporter, mRNA transcription; actives raise or lower the signal
How it was run: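 Endogenous factor activity at a DR4 cis-element is read as reporter mRNA in transiently transfected HepG2 cells. Exposure lasts 24 h; transcripts are amplified, fluorescently labelled and sized by capillary electrophoresis, with DMSO as baseline.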

[6] = target: Aryl hydrocarbon receptor (Homo sapiens) (UniProt P35869); test: ATG_Ahr_CIS: Attagene CIS-FACTORIAL HepG2 Assay for human Aryl Hydrocarbon Receptor (Ahr) (AID 2282930); settings: HepG2 AhR cis-factorial reporter transcription; actives raise or lower the signal
How it was run: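 Read-out: reporter mRNA quantified by RT-PCR with fluorescent primer extension and capillary electrophoresis. Human HepG2 liver cells carried transfected cis-promoter reporter units and were exposed to chemical for 24 h; gain or loss fitted relative to DMSO.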

[7] = ATG_AP_1_CIS: Attagene CIS-FACTORIAL HepG2 Assay for human Activator Protein 1 (AP-1) (AID 2282931); settings: HepG2 Attagene cis-factorial AP-1 reporter mRNA; actives raise or lower the signal
How it was run: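 Fluorescence of labelled PCR fragments separated by capillary electrophoresis gives reporter mRNA levels. HepG2 with transfected cis-regulated reporter units, 24 h exposure; DMSO serves as baseline for bidirectional curve fits.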

[8] = ATG_AP_2_CIS: Attagene CIS-FACTORIAL HepG2 Assay for human Activator Protein 2 (AP-2) (AID 2282932); settings: HepG2 AP-2 cis-reporter, Attagene transcription factor profiling; actives raise or lower the signal
How it was run: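 Liver-derived HepG2 line, cis-reporter system measuring endogenous factors; 24 h dosing; reporter mRNA detected by fluorescent RT-PCR and capillary electrophoresis.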

[9] = ATG_BRE_CIS: Attagene CIS-FACTORIAL HepG2 Assay for human Bone Morphogenetic Protein (BMP) Response Element (BRE) (AID 2282933); settings: HepG2 BMP response element reporter, Attagene transcription factor profiling; actives raise or lower the signal
How it was run: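 Multiplexed cis-reporter assay, HepG2, 24 h exposure. mRNA from reporter units quantified via RT-PCR/CE; DMSO baseline; bidirectional curve fit.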

[10] = target: Retinoic acid receptor alpha (Homo sapiens) (UniProt P10276); test: ATG_DR5_RAR_CIS: Attagene CIS-FACTORIAL HepG2 Assay for human Retinoic Acid Receptor Alpha (RARE), DR5 submotif (AID 2282934); settings: HepG2 Attagene cis-factorial RARE DR5 reporter, mRNA; actives raise or lower the signal;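 for AC50: reporter responds to endogenous RAR alpha beta and gamma in HepG2 not RARA alone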
How it was run: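 Read-out: DR5-driven reporter transcript measured by RT-PCR, 6-FAM primer extension, HpaI digest and capillary electrophoresis. Human HepG2 liver cells carry transiently transfected cis-element reporter constructs; dosing lasts 24 h. Gain or loss of signal fitted against DMSO baseline.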

[11] = target: Transcription factor E2F1 (Homo sapiens) (UniProt Q01094); test: ATG_E2F_CIS: Attagene CIS-FACTORIAL HepG2 Assay for human E2F Transcription Factor 1 (AID 2282935); settings: HepG2 Attagene cis-reporter, E2F reporter RNA transcripts; actives raise or lower the signal
How it was run: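 Liver-derived HepG2 cells expressing transfected promoter-driven reporter units received test chemical for 24 hours. Signal gains or losses were fitted bidirectionally against DMSO.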

[12] = ATG_E_Box_CIS: Attagene CIS-FACTORIAL HepG2 Assay for human Enhancer Box (E-box) (AID 2282936); settings: HepG2 E-box cis-reporter transcription, actives raise or lower the signal
How it was run: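 In this cell-based setup, HepG2 cells bearing transfected promoter-driven reporter units were exposed to chemicals for 24 h; reporter transcripts were amplified, 6-FAM-labelled, cut with HpaI and sized by capillary electrophoresis.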

[13] = ATG_M_61_CIS: Attagene CIS-FACTORIAL HepG2 Assay for M61 Transcription Factor (Internal Marker) (AID 2282937); settings: HepG2 Attagene CIS-FACTORIAL M61 internal marker reporter; actives raise or lower the signal
How it was run: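 This endpoint serves as an internal background control within a multiplexed HepG2 cis-reporter panel. Cells are exposed for 24 h; reporter mRNA is amplified, fluorescently labelled and sized by capillary electrophoresis, with DMSO as negative control.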

[14] = ATG_EGR_CIS: Attagene CIS-FACTORIAL HepG2 Assay for human Early Growth Response 1 (EGR1) (AID 2282938); settings: HepG2 Attagene CIS-FACTORIAL EGR reporter mRNA; actives raise or lower the signal
How it was run: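 HepG2, transient MRTU transfection (cis promoters), 24 h compound. RNA → RT (oligo-dT) → PCR → 6-FAM labelling → HpaI cut → CE fluorescence. Bidirectional fit, DMSO baseline.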

[15] = ATG_M_19_CIS: Attagene CIS-FACTORIAL HepG2 Assay for M19 Transcription Factor (Internal Marker) (AID 2282939); settings: HepG2 Attagene CIS-FACTORIAL M19 internal marker reporter; actives raise or lower the signal
How it was run: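 Signals come from fluorescence of labelled reporter-specific PCR fragments resolved by capillary electrophoresis, following 24 h treatment of HepG2 cells transfected with cis-promoter reporter units; activity was fitted in both directions relative to DMSO.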

[16] = ATG_ERE_CIS: Attagene CIS-FACTORIAL HepG2 Assay for Estrogen Response Element (ERE) (AID 2282940); settings: HepG2 ERE cis-reporter, Attagene RNA transcript; actives raise or lower the signal
How it was run: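 Fluorescence of capillary-separated, FAM-labelled reporter cDNA fragments indicates reporter mRNA levels in HepG2 cells exposed to chemicals for 24 h. Transient transfection with cis-regulated units; data fitted in both directions against DMSO.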

[17] = ATG_Ets_CIS: Attagene CIS-FACTORIAL HepG2 Assay for human Erythroblast Transformation Specific (ETS) (AID 2282941); settings: HepG2 ETS cis-reporter transcription, actives raise or lower the signal
How it was run: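 Multiplexed reporter transcript profiling: HepG2, 24 h treatment, total RNA to cDNA, PCR, 6-FAM labelling, HpaI cut, capillary electrophoresis. Gain- or loss-of-signal fitted against DMSO.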

[18] = target: Hepatocyte nuclear factor 3-beta (Homo sapiens) (UniProt Q9Y261); test: ATG_FoxA2_CIS: Attagene CIS-FACTORIAL HepG2 Assay for human Forkhead box A2 (FOXA2) (AID 2282942); settings: HepG2 cis-reporter transcription factor activity, 24 h; actives raise or lower the signal
How it was run: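 Cells: HepG2, transient multiplex reporter transfection. Exposure 24 h. Detection: reporter-specific RT-PCR, fluorescent labelling, restriction digest, capillary electrophoresis. Analysis: bidirectional curve fit, DMSO as negative control.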

[19] = ATG_FoxO_CIS: Attagene CIS-FACTORIAL HepG2 Assay for human Forkhead box O (FoxO) (AID 2282943); settings: HepG2 Attagene cis-reporter, FoxO element, mRNA; actives raise or lower the signal
How it was run: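 Read-out: fluorescence of 6-FAM-labelled reporter cDNA fragments resolved by capillary electrophoresis. Transiently transfected HepG2 cells were dosed for 24 h; activity fitted in both directions relative to DMSO controls.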

[20] = ATG_GATA_CIS: Attagene CIS-FACTORIAL HepG2 Assay for human GATA Binding Protein (AID 2282944); settings: HepG2 GATA cis-element reporter, Attagene multiplex mRNA; actives raise or lower the signal
How it was run: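 After transfecting HepG2 cells with multiple cis-regulated reporter units, chemicals are dosed for 24 h; isolated RNA undergoes RT-PCR and fluorescent labeling before capillary electrophoresis, with activity expressed against DMSO.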

Measured: AC50

Sequence of Transcription factor E2F1 (Homo sapiens) (Q01094 whole entry, looked up): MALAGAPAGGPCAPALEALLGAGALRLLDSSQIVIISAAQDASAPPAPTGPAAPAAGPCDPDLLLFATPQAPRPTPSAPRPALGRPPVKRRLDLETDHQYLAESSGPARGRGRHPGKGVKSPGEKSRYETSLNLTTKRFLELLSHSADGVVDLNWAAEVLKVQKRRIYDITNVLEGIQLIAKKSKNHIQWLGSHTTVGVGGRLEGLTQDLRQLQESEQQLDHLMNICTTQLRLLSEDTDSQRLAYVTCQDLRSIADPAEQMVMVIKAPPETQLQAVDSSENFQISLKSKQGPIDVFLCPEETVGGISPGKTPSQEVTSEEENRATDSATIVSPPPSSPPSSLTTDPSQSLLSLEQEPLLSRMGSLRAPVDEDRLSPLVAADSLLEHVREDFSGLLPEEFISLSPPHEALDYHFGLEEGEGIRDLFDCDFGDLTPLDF
Sequence of Aryl hydrocarbon receptor (Homo sapiens) (P35869 whole entry, looked up): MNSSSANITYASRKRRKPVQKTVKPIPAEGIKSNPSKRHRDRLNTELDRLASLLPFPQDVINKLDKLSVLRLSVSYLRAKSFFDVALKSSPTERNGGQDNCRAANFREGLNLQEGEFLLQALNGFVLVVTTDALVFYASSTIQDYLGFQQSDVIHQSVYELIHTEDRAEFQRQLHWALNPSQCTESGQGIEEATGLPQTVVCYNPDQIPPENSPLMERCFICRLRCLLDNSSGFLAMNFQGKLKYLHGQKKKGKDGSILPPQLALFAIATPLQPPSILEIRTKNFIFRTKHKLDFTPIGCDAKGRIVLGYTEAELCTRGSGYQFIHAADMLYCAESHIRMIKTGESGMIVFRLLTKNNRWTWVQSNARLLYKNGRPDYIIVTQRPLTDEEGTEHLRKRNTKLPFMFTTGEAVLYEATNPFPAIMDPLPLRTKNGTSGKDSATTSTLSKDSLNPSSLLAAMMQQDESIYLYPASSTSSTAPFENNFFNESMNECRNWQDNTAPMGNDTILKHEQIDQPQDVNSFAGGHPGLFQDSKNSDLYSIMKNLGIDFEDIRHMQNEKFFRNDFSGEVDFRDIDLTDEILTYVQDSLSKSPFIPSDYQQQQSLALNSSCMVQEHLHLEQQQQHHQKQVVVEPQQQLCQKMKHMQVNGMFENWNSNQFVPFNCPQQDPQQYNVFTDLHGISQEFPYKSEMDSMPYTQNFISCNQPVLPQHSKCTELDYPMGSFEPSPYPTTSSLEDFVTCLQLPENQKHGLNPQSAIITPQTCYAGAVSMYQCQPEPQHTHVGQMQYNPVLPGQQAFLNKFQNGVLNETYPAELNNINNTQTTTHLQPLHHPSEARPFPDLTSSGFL
Sequence of Retinoic acid receptor alpha (Homo sapiens) (P10276 whole entry, looked up): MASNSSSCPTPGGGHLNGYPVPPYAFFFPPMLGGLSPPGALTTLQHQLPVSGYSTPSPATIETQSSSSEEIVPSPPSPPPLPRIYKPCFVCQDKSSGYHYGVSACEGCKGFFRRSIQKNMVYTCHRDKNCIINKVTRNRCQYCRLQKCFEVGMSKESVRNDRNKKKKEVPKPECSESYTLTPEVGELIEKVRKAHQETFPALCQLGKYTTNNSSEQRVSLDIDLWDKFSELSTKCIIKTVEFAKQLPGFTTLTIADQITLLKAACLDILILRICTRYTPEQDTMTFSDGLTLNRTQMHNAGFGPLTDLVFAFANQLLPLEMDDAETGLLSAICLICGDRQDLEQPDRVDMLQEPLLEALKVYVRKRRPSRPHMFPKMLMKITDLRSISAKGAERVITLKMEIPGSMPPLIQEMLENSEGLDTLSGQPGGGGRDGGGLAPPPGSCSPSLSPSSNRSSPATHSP
Sequence of CCAAT/enhancer-binding protein beta (Homo sapiens) (P17676 whole entry, looked up): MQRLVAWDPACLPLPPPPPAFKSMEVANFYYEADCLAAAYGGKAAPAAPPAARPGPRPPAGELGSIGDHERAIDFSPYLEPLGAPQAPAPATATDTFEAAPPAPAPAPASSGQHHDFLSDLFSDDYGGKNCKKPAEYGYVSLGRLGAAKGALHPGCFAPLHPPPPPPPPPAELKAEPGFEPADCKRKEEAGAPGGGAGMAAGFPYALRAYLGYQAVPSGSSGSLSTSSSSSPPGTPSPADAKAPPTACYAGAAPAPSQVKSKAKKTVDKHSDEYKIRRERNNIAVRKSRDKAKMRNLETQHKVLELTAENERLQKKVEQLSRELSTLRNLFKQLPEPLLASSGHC
Sequence of Hepatocyte nuclear factor 3-beta (Homo sapiens) (Q9Y261 whole entry, looked up): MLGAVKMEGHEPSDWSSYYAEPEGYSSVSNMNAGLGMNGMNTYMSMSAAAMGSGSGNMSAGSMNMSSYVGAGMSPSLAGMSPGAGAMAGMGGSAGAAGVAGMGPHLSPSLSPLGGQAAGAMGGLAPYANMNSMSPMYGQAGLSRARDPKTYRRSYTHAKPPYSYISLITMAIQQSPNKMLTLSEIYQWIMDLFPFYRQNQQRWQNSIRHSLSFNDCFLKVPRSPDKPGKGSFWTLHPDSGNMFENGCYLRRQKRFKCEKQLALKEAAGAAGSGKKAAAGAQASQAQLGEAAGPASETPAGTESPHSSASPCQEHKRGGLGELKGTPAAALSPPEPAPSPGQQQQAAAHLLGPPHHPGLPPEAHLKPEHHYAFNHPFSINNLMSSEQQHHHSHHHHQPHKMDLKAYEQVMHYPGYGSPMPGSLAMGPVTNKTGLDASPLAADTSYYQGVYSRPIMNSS

CCCCOC(=O)C(C)O (stereo not drawn)
inactive: all assays above

CCOC(=O)CC(=O)C(F)(F)C(F)(F)F
active: [1] 9.87 µM
inactive: all other assays above

CCN(CCO)S(=O)(=O)C(F)(F)C(F)(F)C(F)(F)C(F)(F)C(F)(F)C(F)(F)C(F)(F)C(F)(F)F
active: [2] 28.9 µM
not listed: [15]
inactive: all other assays above

O=C(O)C(F)(F)C(F)(F)C(F)(F)C(=O)O
not listed: [16]
inactive: all other assays above

CCOC(C=C(C)CCC=C(C)C)OCC
inactive: all assays above

Oc1ccc(C2(c3ccc(O)c(C4CCCCC4)c3)CCCCC2)cc1C1CCCCC1
active: [4] 8.9 µM | [5] 2.73 µM | [7] 33.4 µM | [10] 8.25 µM | [14] 8.92 µM | [15] 8.87 µM | [17] 16.5 µM | [18] 60.1 µM | [20] 8.81 µM
inactive: all other assays above

Oc1ccc2c(c1)CCC2
active: [16] 55.2 µM
inactive: all other assays above
